Laboratory results from PubChem BioAssay (NCATS).
Inconclusive results are not listed. Active and inactive are the calls of the source. Calls come from the whole dose curve; as a rule, active = well fitted curve in the direction sought with a large enough effect; inconclusive = small, poorly fitted or top-dose-only effect, or another doubt; inactive = no such curve, though single readings can be large; an effect the other way counts as inactive or inconclusive. Where a SMILES comes first, the peptide text is derived from it. [ ]: non-standard residue; d: D form. The star is where a group is joined. AFC = O=c1cc(C(F)(F)F)c2ccc(N*)cc2o1; PhLac = O=C(O)[CH](O)Cc1ccccc1; NMeV = CN[CH](C(=O)O)C(C)C

Tests used:
CRL-7250 = normal cell line; assay: Cytotoxic Profiling of Annotated Libraries Using Quantitative High-Throughput Screening (AID 1296008); conditions: Five cell lines viability, CellTiter-Glo ATP luminescence, 48-72 h; max response: active compounds read low; note: nearly all actives have a fitted effect of over 60% in size; for max response: % is set by controls: 0 for no effect and ±100 for the full control effect
How it was run: (§1)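 Compounds were pin-transferred onto cells and incubated 48 or 72 hr at 37 degree Celsius, 95% humidity. CellTiter-Glo was added, plates sat 10 min at room temperature, then ATP-coupled luminescence was imaged as the viability read-out.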

HEK293 = assay: as above; conditions: Five cell lines viability, CellTiter-Glo ATP luminescence, 48-72 h; max response: active compounds read low
How it was run: as §1

HaCat = assay: as above; conditions: Five cell lines viability, CellTiter-Glo ATP luminescence, 48-72 h; max response: active compounds read low
How it was run: as §1

KB-3-1 = assay: as above; conditions: Five cell lines viability, CellTiter-Glo ATP luminescence, 48-72 h; max response: active compounds read low
How it was run: as §1

NIH3T3 = assay: as above; conditions: Five cell lines viability, CellTiter-Glo ATP luminescence, 48-72 h; max response: active compounds read low
How it was run: as §1

HEK293T = assay: qHTS assay to identify novel small-molecules to repurpose for Merkel cell carcinoma treatment (AID 1296009); conditions: MCC and control cell lines, CellTiter-Glo viability, 72 h; series mostly up to 44.8 µM; note: nearly all actives have a fitted effect of over 60% in size
How it was run: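 Luminescence from CellTiter-Glo, read 10 min after addition at room temperature, reported viability following a 72 hr, 37 degree celsius treatment with NPC or MIPE compounds in titration; values normalized to plate controls.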

C33A = assay: Primary qHTS to identify gynecologic anti-cancer compounds using libraries of approved drugs and bioactive compounds (AID 1345084); conditions: Gynecologic cancer cell panel viability, ATPlite luminescence, 48 h; series mostly up to 57.5 µM; note: % is set by controls: 0 for no effect and ±100 for the full control effect; nearly all actives have a fitted effect of over 55% in size
How it was run: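 Cytotoxicity screen measuring ATP content by luciferase luminescence. Each compound is applied at five concentrations for 48 h at 37 C with 5% CO2.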

CCC(C)(O)C(O)C(=O)OCc1ccc(O[C@@H]2O[C@H](CO)[C@@H](O)[C@H](O)[C@H]2O)cc1 (some centres not stated)
inactive: max response (CRL-7250) -2.71% | outcome (HEK293) | max response (HaCat) -0.484% | outcome (KB-3-1) | max response (NIH3T3) -0.787% | Potency (HEK293T) | Potency (C33A)

C=C1CC[C@H]2[C@@](C)(CCC[C@@]2(C)C(=O)O)[C@@H]1CCC(C)CCO (some centres not stated)
inactive: max response (CRL-7250) -8.65% | outcome (HEK293) | max response (HaCat) 1.39% | max response (KB-3-1) 2.57% | max response (NIH3T3) 3.89% | Potency (HEK293T) | Potency (C33A)

CCN(c1cc(C#CCN2CCOCC2)cc(C(=O)NCc2c(C)cc(C)[nH]c2=O)c1C)C1CCC(N(C)CCOC)CC1 (configuration not stated)
inactive: outcome (CRL-7250) | outcome (HEK293) | max response (HaCat) -3.84% | outcome (KB-3-1) | outcome (NIH3T3) | Potency (HEK293T) | Potency (C33A)

COC(=O)[C@]12C(=O)C(C)=C(O)[C@@]1(C)C(C)=CC1[C@@]34CC[C@@H](OC(C)=O)C(C)(C)C3[C@H](C[C@]12C)OC4=O (some centres not stated)
inactive: max response (CRL-7250) 4.87% | outcome (HEK293) | max response (HaCat) -9.29% | max response (KB-3-1) 1.77% | max response (NIH3T3) 4.25% | Potency (HEK293T) | Potency (C33A)

C=C/C=C/[C@@H]1OC[C@H](/C=C/C=C/C)[C@H]1O
inactive: max response (CRL-7250) -3.1% | outcome (HEK293) | max response (HaCat) -9.46% | outcome (KB-3-1) | max response (NIH3T3) -1.27% | Potency (HEK293T) | Potency (C33A)

CC1(C)CCC2(C(=O)OC3OC(COC4OC(CO)C(O)C(O)C4O)C(O)C(O)C3O)CCC3(C)C(=CCC4C5(C)CCC(O)C(C)(C(=O)O)C5CCC43C)C2C1O (configuration not stated)
inactive: outcome (CRL-7250) | outcome (HEK293) | max response (HaCat) 2.41% | outcome (KB-3-1) | max response (NIH3T3) 4.9% | outcome (HEK293T) inactive [at 9.27 µM] | activity change, negative = cytotoxicity (C33A) 2.23% [at 11.6 µM]

CC(=O)N[C@@H](CC(C)C)C(=O)N[C@@H](CCC(=O)O)C(=O)N[C@@H](CCC(=O)O)C(=O)N[C@@H](CC(=O)O)C(=O)Nc1ccc2c(C(F)(F)F)cc(=O)oc2c1 (Ac-LEED-{AFC})
inactive: max response (CRL-7250) -4.37% | outcome (HEK293) | max response (HaCat) -31% | max response (KB-3-1) 0.179% | max response (NIH3T3) 1.1% | Potency (HEK293T) | Potency (C33A)

CC(C)CC(=O)OC[C@H]1O[C@@](COC(=O)CC(C)C)(O[C@H]2O[C@H](CO)[C@@H](O)[C@H](O)[C@H]2OC(=O)CC(C)C)[C@@H](OC(=O)CC(C)C)[C@@H]1O
inactive: outcome (CRL-7250) | outcome (HEK293) | max response (HaCat) -5.25% | max response (KB-3-1) 6.03% | max response (NIH3T3) 0.671% | Potency (HEK293T) | Potency (C33A)

CC(=O)c1c(O)cc2c(c1C)C(=O)CC(O)C2 (configuration not stated)
inactive: max response (CRL-7250) 4.51% | outcome (HEK293) | max response (HaCat) 1.58% | max response (KB-3-1) 9.72% | max response (NIH3T3) 1.74% | Potency (HEK293T) | Potency (C33A)

COc1cc2c(cc1O)C1(OC)Cc3ccc4c(c3C1N(C)CC2)OCO4 (configuration not stated)
inactive: max response (CRL-7250) -5.51% | outcome (HEK293) | max response (HaCat) -3.77% | max response (KB-3-1) 9.56% | max response (NIH3T3) 2.76% | Potency (HEK293T) | Potency (C33A)

Cn1c(=O)c2nc(/C=C/c3cccc(Cl)c3)n(C)c2n(C)c1=O
inactive: outcome (CRL-7250) | outcome (HEK293) | max response (HaCat) -5.76% | outcome (KB-3-1) | max response (NIH3T3) -2.68% | Potency (HEK293T) | Potency (C33A)

C/C(=C\CO)CC/C=C(\C)C(=O)O[C@H]1[C@H](OC2OC=C(C(=O)O)C3CCC(C)(O)C23)O[C@H](CO)[C@@H](O)[C@@H]1O (some centres not stated)
inactive: max response (CRL-7250) -10.5% | outcome (HEK293) | max response (HaCat) 1.01% | outcome (KB-3-1) | max response (NIH3T3) 0.631% | Potency (HEK293T) | Potency (C33A)

C[C@@H]1O[C@@H](O[C@H]2[C@H](O[C@H]3CO[C@@H](O[C@H]4CC[C@@]5(C)C(CC[C@]6(C)C5CC[C@]57OC[C@@]8(CC[C@](C)(CO)CC85)[C@H](O)C[C@]76C)C4(C)C)[C@H](O[C@@H]4O[C@H](CO)[C@@H](O)[C@H](O)[C@H]4O)[C@H]3O)O[C@H](CO)[C@@H](O)[C@@H]2O)[C@H](O)[C@H](O)[C@H]1O (some centres not stated)
inactive: max response (CRL-7250) -17.3% | outcome (HEK293) | max response (HaCat) -3.02% | max response (KB-3-1) 5.69% | max response (NIH3T3) 2.44% | outcome (HEK293T) inactive [at 9.27 µM] | activity change, negative = cytotoxicity (C33A) -5.68% [at 11.6 µM]

CCC(C)/C=C(C)/C=C/C1=CC2=C(Cl)C(=O)C(C)(OC(C)=O)C(=O)C2=CN1CCCC(=O)O (configuration not stated)
inactive: outcome (CRL-7250) | outcome (HEK293) | max response (HaCat) -6.78% | outcome (KB-3-1) | max response (NIH3T3) -0.464% | Potency (HEK293T) | Potency (C33A)

C=CC1(C)CC(O)C2(CCC3C(C)(C(=O)O)CCCC3(C)C2=O)C1 (configuration not stated)
inactive: max response (CRL-7250) -1.04% | outcome (HEK293) | max response (HaCat) -1.18% | outcome (KB-3-1) | max response (NIH3T3) 1.85% | Potency (HEK293T) | Potency (C33A)

CC(C)C(C(=O)N1CCCC1C(=O)O)N(C)C(=O)C(O)Cc1ccccc1 (configuration not stated) (H-[PhLac]-[NMeV]-Pro-OH; configuration not given here)
inactive: outcome (CRL-7250) | outcome (HEK293) | max response (HaCat) -7.13% | outcome (KB-3-1) | max response (NIH3T3) -4.85% | Potency (HEK293T) | Potency (C33A)
